CYP2C9 act = activators of human CYP2C9 | recombinant CYP2C9, luciferin-H conversion, luminescence; stronger effect = higher value; factor 1 = untreated enzyme, 0 = blocked | activation factor at 5 µM | P11712 | 96,000 tested, 1.4% active;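 active means activation factor of 2 or more for CYP2C9 at a 5 µM dose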
Target sequence (P11712 whole entry, looked up): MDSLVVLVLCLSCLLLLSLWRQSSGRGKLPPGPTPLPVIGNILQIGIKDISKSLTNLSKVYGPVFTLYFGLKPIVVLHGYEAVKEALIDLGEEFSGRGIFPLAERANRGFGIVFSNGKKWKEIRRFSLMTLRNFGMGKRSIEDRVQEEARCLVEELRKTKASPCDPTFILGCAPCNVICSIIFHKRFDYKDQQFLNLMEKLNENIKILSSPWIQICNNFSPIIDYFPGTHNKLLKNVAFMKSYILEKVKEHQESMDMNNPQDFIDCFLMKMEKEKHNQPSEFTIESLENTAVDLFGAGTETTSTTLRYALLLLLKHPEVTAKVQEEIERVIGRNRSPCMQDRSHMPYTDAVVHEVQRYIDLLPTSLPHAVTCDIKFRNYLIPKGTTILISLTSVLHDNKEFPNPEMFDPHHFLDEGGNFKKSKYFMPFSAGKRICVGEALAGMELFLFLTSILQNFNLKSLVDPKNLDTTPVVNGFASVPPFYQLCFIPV
Measles CPE = protection of cells from measles virus; protection (pct of control), % at 4 µM; AID 841; Measles virus-infected cells, CPE protection, absorbance; 140,000 tested, 1.5% active; in the data active means protection mostly above about 24%, no sharp cut-off; inactive means mostly below about 26%
CYP2C19 inh = inhibitors of human CYP2C19. P33261. CYP2C19 Supersomes, luciferin-H EGE luminescence, 30 min. 96,000 tested, 21% active. inhibition, % at 5 µM. AID 778;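 active means CYP2C19 inhibition above a set limit at 5 µM in the primary screen, cut at about 50% in these data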
CYP2C9 inh = blocks human cytochrome P450 2C9; inhibition, % at 5 µM; P11712; 96,000 tested, 20% active; CYP2C9 Supersomes, luciferin-H conversion, luminescence;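 active means blocking of liver enzyme CYP2C9 beyond about 50% at 5 µM, limit read from the data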
CYP2C19 activ = activators of human cytochrome P450 2C19; recombinant CYP2C19, luciferin-H EGE luminescence; stronger effect = higher value; 0 = fully inhibited enzyme, 1 = untreated enzyme; activation factor at 5 µM; 96,000 tested, under 10 active; AID 1025;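 active means activation factor of at least 2 at 5 µM in the primary screen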
Large screens that a line does not name were inactive. A selection: hits, their analogues and other compounds. The true share with any hit is near 22%.

CN1CCN(c2nc3c(c(=O)n(C)c(=O)n3C)n2Cc2cccc3ccccc23)CC1	none
CC(C)N(C(=O)CSc1nn2c(=O)c(C(C)(C)C)nnc2s1)c1ccccc1	CYP2C19 inh 88.3, CYP2C9 inh 89.0
COc1cc(/C=C/c2cc(OC(C)=O)c3ccccc3n2)c(OC(C)=O)c([N+](=O)[O-])c1	CYP2C19 inh 75, CYP2C9 inh 79
COc1cc(NC(=O)c2ccc(Br)o2)ccc1NC(=O)c1ccccc1Cl	CYP2C19 inh 98, CYP2C9 inh 77
CSCCC(NS(=O)(=O)c1ccc2ccccc2c1)C(=O)O (configuration not stated)	none
CC(NC(=O)c1ccccc1NC(=O)CSc1nnnn1C)c1ccccc1 (configuration not stated)	CYP2C9 inh 62
COc1ccc(OCCC(=O)OCC(=O)NC(=O)NC(C)(C)C)cc1	CYP2C19 inh 84, CYP2C9 inh 83
CCNC(=O)C(=O)NCC1OCCCN1S(=O)(=O)c1cccs1 (configuration not stated)	none (no result: CYP2C9 act, CYP2C19 inh, CYP2C9 inh, CYP2C19 activ)
O=C(CN1C(=O)COc2ccc(S(=O)(=O)N3CCCC3)cc21)NC1CCCCCCC1	none (no result: CYP2C9 act, CYP2C19 inh, CYP2C9 inh, CYP2C19 activ)
CCOC(=O)N1CCc2c(sc3c2c(=O)n(Cc2ccccc2)c(=O)n3Cc2ccc(C)cc2)C1	none (no result: CYP2C9 act, CYP2C19 inh, CYP2C9 inh, CYP2C19 activ)
O=S(=O)(c1ccccc1)c1nc(-c2ccco2)oc1N1CCCCCC1	CYP2C19 inh 66, CYP2C9 inh 58
CCN(CC)c1nc(N2CCOCC2)c(C#N)c2c1CN(C)CC2	CYP2C9 inh 56
CC(=O)O[C@H]1C2OC(=O)C(C)=C2[C@@H]2OC(=O)[C@]3(CCC4OC41C)OC23 (some centres not stated)	none (no result: CYP2C9 act, CYP2C19 inh, CYP2C9 inh, CYP2C19 activ)
CCOC(=O)N1CCN(C(=O)C(C)N(c2ccc(Oc3ccccc3)cc2)S(C)(=O)=O)CC1 (configuration not stated)	none
COc1ccc(-c2nn(C)c(=O)c3ccccc23)cc1NS(C)(=O)=O	CYP2C9 inh 51
COc1ccc(-c2nc(Cn3c(SCc4ccc(C)cc4)nc4ccncc43)c(C)o2)cc1OC	CYP2C19 inh 53, CYP2C9 inh 53
COc1cc(C(=O)NCC(=O)N/N=C(/C)c2cccs2)cc(OC)c1OC	none (no result: CYP2C9 act, CYP2C19 inh, CYP2C9 inh, CYP2C19 activ)
COC(=O)c1ccc(NC(=O)Cc2ccccc2)cc1	CYP2C19 inh 83, CYP2C9 inh 70
Cc1ccc(S(=O)(=O)NNC(=O)Nc2ccc(Cl)cc2)cc1	none (no result: CYP2C9 act, CYP2C19 inh, CYP2C9 inh, CYP2C19 activ)
C/C(N)=C(/C#N)C(=O)COC(=O)CC1CCCC1	CYP2C19 inh 88 (no result: Measles CPE)
CCSc1c(-c2ccccc2)nc2c(C)cccc2c1C(=O)O	CYP2C9 inh 78
COCON1C(=O)CN(C(C)=O)C1c1ccc(Cl)cc1Cl (configuration not stated)	none
S=c1[nH]nc(-c2ccccn2)n1/N=C/c1ccc(Br)s1	none (no result: CYP2C9 act, CYP2C19 inh, CYP2C9 inh, CYP2C19 activ)
CCOc1ccc(N(C(C)C(=O)NC2CCCCCC2)S(C)(=O)=O)cc1 (configuration not stated)	none
Cc1cc2ccccn2c1C(=O)c1ccncc1	CYP2C19 inh 98, CYP2C9 inh 65
COc1ccc(-c2noc(CSc3nc4ccccc4c(=O)n3-c3ccc(C)cc3)n2)cc1	CYP2C19 inh 63, CYP2C9 inh 66
NC(=S)Nn1c(-c2ccccc2)nc2ccccc2c1=O	none (no result: CYP2C9 act, CYP2C19 inh, CYP2C9 inh, CYP2C19 activ)
CCOC(=O)Nc1cc(C)ccc1OC	none
CC(OC(=O)C1CCN(S(=O)(=O)c2ccc(Cl)cc2)CC1)C(=O)N1CCc2ccccc21 (configuration not stated)	CYP2C19 inh 66
Cc1ccc(C)c2[nH]c(=O)c(CCNS(=O)(=O)c3ccccc3)cc12	CYP2C19 inh 76, CYP2C9 inh 61
CCCCN1CNC(=S)N(Cc2ccccc2)C1	none (no result: CYP2C9 act, CYP2C19 inh, CYP2C9 inh, CYP2C19 activ)
COc1ccc(-c2cc(C(=O)OCC(=O)Nc3ccc4c(c3)OCO4)c3ccccc3n2)cc1	none (no result: CYP2C9 act, CYP2C19 inh, CYP2C9 inh, CYP2C19 activ)
Cc1cc(=O)[nH]c(SCC(=O)c2ccccc2)c1C#N	CYP2C9 inh 85.4
COC(=O)[C@H](Cc1ccccc1)NC(=O)O[C@H]1C(=O)c2ccc(OC)cc2O[C@@H]1c1ccc2c(c1)OCO2	none (no result: CYP2C9 act, CYP2C19 inh, CYP2C9 inh, CYP2C19 activ)
CCc1ccc(NC(=O)C(=O)NNC(=O)COc2cccc(OC)c2)cc1	none (no result: CYP2C9 act, CYP2C19 inh, CYP2C9 inh, CYP2C19 activ)
Cc1ccc(N(C(=O)CCl)C(C(=O)NC2CCCCC2)c2cccnc2)cc1C (configuration not stated)	none (no result: CYP2C9 act, CYP2C19 inh, CYP2C9 inh, CYP2C19 activ)
Nc1nc(CSCCO)nc(Nc2ccccc2)n1	Measles CPE 32
COc1ccc(Nc2ncnc3c2oc2ccccc23)cc1	CYP2C19 inh 54.6
COc1cccc(C(=O)N2CCN=C2SCc2cccnc2)c1OC	CYP2C19 inh 86
COc1ccc(NC(=O)c2ccc(COc3ccccc3Br)o2)cc1OC	CYP2C9 inh 73
CCN1CCN(Cc2nc(N)nc(Nc3ccc(C)c(C)c3)n2)CC1	none
O=c1oc(-c2ccccc2)nc2sc3c(c12)CCC3	none (no result: CYP2C9 act, CYP2C19 inh, CYP2C9 inh, CYP2C19 activ)
Cc1onc(-c2ccccc2Cl)c1C(=O)Nc1ccc(-c2cn3cccnc3n2)cc1	none
C/C(=N\NC(=O)c1ccc(C)cc1C)c1ccc(-n2ccnc2)cc1	none (no result: CYP2C9 act, CYP2C19 inh, CYP2C9 inh, CYP2C19 activ)
O=C(CCNS(=O)(=O)c1cccc2nsnc12)N1CCc2ccccc21	CYP2C19 inh 80
CCc1cc2c(-c3ccccc3)cc(=O)oc2cc1OC(=O)c1cccs1	none (no result: CYP2C9 act, CYP2C19 inh, CYP2C9 inh, CYP2C19 activ)
Cc1ccc(NC(=O)C(=O)NCc2ccc(/C=C(/C#N)C(=O)NCc3cccnc3)o2)cc1	CYP2C9 inh 58
CCN(CC)C(=O)C1CCCN(Cc2ccccc2C(F)(F)F)C1 (configuration not stated)	CYP2C19 inh 58
Cc1cccc(C(=O)N2CCN(C(=O)c3cccc(C)c3)C(C)C2)c1 (configuration not stated)	CYP2C19 inh 89, CYP2C9 inh 78
Cc1ccc(C(=O)N/C(=C\c2cccs2)C(=O)NC2CCCCC2)cc1	none
CCOc1cc(C2Nc3cccc4cccc(c34)N2)ccc1O	CYP2C19 inh 69.3
O=C(NC1CCN(C(=S)NCc2ccco2)CC1)NC12CC3CC(CC(C3)C1)C2	none (no result: Measles CPE)
CC1CCc2sc(NC(=S)NC(=O)c3ccccc3)c(C#N)c2C1 (configuration not stated)	none (no result: CYP2C9 act, CYP2C19 inh, CYP2C9 inh, CYP2C19 activ)
COc1ccc(NC(=O)c2ccco2)cc1NC(=O)c1cccs1	CYP2C19 inh 57, CYP2C9 inh 55
Cc1ccc(C)c(S(=O)(=O)NC(CCC(N)=O)C(=O)O)c1 (configuration not stated)	none (no result: Measles CPE)
CCNC(=S)Nc1cc(OCC)c(NC(=O)c2cccs2)cc1OCC	none (no result: CYP2C9 act, CYP2C19 inh, CYP2C9 inh, CYP2C19 activ)
Cc1nc(C)c(CCNC(=O)c2ccccc2Br)s1	none (no result: CYP2C9 act, CYP2C19 inh, CYP2C9 inh, CYP2C19 activ)
C=C(C)COc1ccc(-c2[nH]ncc2-c2ccccc2OC)c(O)c1	CYP2C19 inh 75, CYP2C9 inh 89

Screening results (PubChem BioAssay)
